# Source: PubChem BioAssay AID493085 (Broad Institute, 2011)
# The campaign covered roughly 2,400 compounds. About 360 (15%) were called active. Another 5% or so got no clear call; they are omitted. These entries were drawn from the full list. Measured potencies and affinities stand elsewhere. A number with no mark means an inactive call.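 The calls were made as follows: active = falling-signal curve with half-maximal concentration at or below ten times the top tested dose; inconclusive = flat fit at 30 to 70% inhibition, or poor fit; inactive = signal rise, flat within 30%, or potency beyond limit.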
# Assay: Tet-On RFP internal-standard readout, HSF1 screen, dose response, cell-based, NIH3T3 R4, HSE-GFP and Tet-On RFP, cherry-pick, set 3 (AID 493085);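 also: cells heat shocked 2 h at 42 °C with doxycycline to induce reporters; 0% = neutral control wells and -100% = didemnin B control at 400 nM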
# Settings: NIH3T3 R4 HSE-GFP/Tet-RFP reporter, fluorescence, 48 h; series mostly up to 19.5 µM; activity change, negative = inhibition: at the top concentration
row,SMILES,"activity change, negative = inhibition"
1,COc1ccc(OC(C)C(=O)N2CCC(C)CC2)cc1 (stereo unspecified),-3.93%
2,CCOC(=O)c1ccc(NC(=O)Oc2ccccc2)cc1,-4.21%
3,CCOC(=O)c1ccc(NC(=S)Nc2ccccc2N)cc1,-7.45%
4,COc1ccc(-n2c(-c3ccc(F)cc3)cnc2SCC(=O)NCc2ccco2)cc1,-3.84%
5,Cc1cc2cc(CCNC(=O)C(=O)c3c[nH]c4ccccc34)c(=O)[nH]c2cc1C,-3.78%
6,CC(c1ccccc1)N1CCN(C(=O)CCl)CC1 (stereo unspecified),2.46%
7,O=C(Nc1ccc(Cl)cn1)c1ccc2c(Cl)c3c(nc2c1)CCC3,23%
8,O=C(CSc1ccccc1)Nc1cccc(NC(=O)c2ccco2)c1,-6.38%
9,CC(=O)COc1ccccc1OC(=O)c1ccco1,3.47%
10,N/C(=N\c1nc2ccccc2o1)NC(=O)c1ccc(Cl)cc1,4.58%
11,Cc1nnc(N2C(=O)c3cccc4cccc(c34)C2=O)s1,-1.34%
12,COc1cccc(NC(=O)N2CCCC2C(=O)NC(C)C)c1 (stereo unspecified),8.18%
13,CCOC(=O)c1cnn(-c2ccccc2)c1-n1cccc1,-4.52%
14,COc1nn(-c2ccccc2)c(=O)c(Cl)c1Cl,-66.5%
15,O=C(C1CCC(CNS(=O)(=O)c2cccc3cccnc23)CC1)N1CCCC1 (stereo unspecified),18.4%
16,CCC(=O)Nc1c(-c2ccc(Cl)cc2)c(=O)c2ccccc2n1C,2.21%
17,COc1c([N+](=O)[O-])c(=O)oc2ccccc12,-1.15%
18,CCOc1c(C)cc(S(=O)(=O)NCc2cccnc2)c(C)c1C,-2.75%
19,Cc1ccc(C(=O)Nc2ccc(C(=O)O)cc2NC(=O)c2ccc(C)cc2)cc1,-8.11%

row,SMILES,"activity change, negative = inhibition"
1,COc1ccc(C(=O)Nc2ccc(OCc3ccccc3)cc2)cc1[N+](=O)[O-],20.1%
2,CCOc1ccc(OCc2cccc(C(=O)O)c2)cc1,-1.67%
3,CCCCN(C)C(=O)CCC(=O)Nc1ccc2nc(N3CCN(C)CC3)cc(C)c2c1,0.044%
4,CC(C)CC(NC(=O)C1CCCN1C(=O)[C@@H](C)NC(=O)OCc1ccccc1)C(=O)NCC(N)=O (stereo partly specified),-0.054%
5,CC(=O)c1ccc(NC(=O)C(C)n2nc(-c3ccccc3)c3cc(Cl)ccc32)cc1 (stereo unspecified),-1.25%
6,CC1Cc2ccccc2N1C(=O)C12CCC(C)(C(=O)C1)C2(C)C (stereo unspecified),-7.93%
7,O=S(=O)(/N=C(/c1ccccc1Cl)N1CCOCC1)c1ccccc1,-5.16%
8,O=C(c1cc(Cl)ccc1Cl)N1CCOCC1,-1.28%
9,COc1cc(SC)ccc1C(=O)NCC1CCCO1 (stereo unspecified),-2.99%
10,COCC(C)NC(=O)c1ccc2nc(-c3ccccc3)c(-c3ccccc3)nc2c1 (stereo unspecified),2.21%
11,CCn1cc(S(=O)(=O)Nc2ccc3c(c2)OCCO3)cn1,36.6%
12,Cc1nc(SCC(=O)NCC2CCCO2)[nH]c(=O)c1C (stereo unspecified),0.854%
13,O=C(Cc1ccccc1F)Nc1ccc(S(=O)(=O)N2CCCCC2)cc1,-1.75%
14,O=C(N1CCCCC1)N1CCN(S(=O)(=O)c2ccccc2)CC1,-7.11%
15,C=CCNC(=S)Nc1sc2c(c1C#N)CCCC2,-6.78%
16,CCOc1ccc(NC(=S)N(CCc2ccncc2)C(C)C)cc1,0.037%
17,Cc1ccc([N+](=O)[O-])c(OCCCN2CCC(Cc3ccccc3)CC2)c1,0.591%
18,O=C(OCn1ncc(Cl)c(Cl)c1=O)c1ccccc1Cl,19.6%
19,COc1cc(NC(=O)Cn2ncc(Cl)c(Cl)c2=O)c(C)cc1[N+](=O)[O-],-74.7%

row,SMILES,"activity change, negative = inhibition"
1,CCCNC(=O)NC1C(NC(=O)NCCC)N(C)C(=O)N1C (stereo unspecified),-1.63%
2,CCc1ccc(NC(=O)C2C3CCC(O3)C2C(=O)O)cc1 (stereo unspecified),5.37%
3,Cc1ccc(S(=O)(=O)N(C)c2ccccc2C(=O)NC2CCCC2)cc1,-7.71%
4,S=c1[nH]nc(-c2cnccn2)n1-c1ccccc1,-8.92%
5,Cc1ccc(NC(=O)COC(=O)Cn2cnc3ccccc32)cc1S(=O)(=O)N(C)C,-0.192%
6,O=C(O)c1ccc(N/N=C/c2ccc(OC(=O)c3ccccc3Cl)cc2)cc1,-3.02%
7,CC(C)c1ccc(/C=N/Nc2ccc(C(=O)O)cc2)cc1,10.4%
8,O=C(Nc1ccc2[nH]ncc2c1)c1ccccc1Cl,-0.069%
9,N#C/C(=C\Nc1ccc2cn[nH]c2c1)c1nc(-c2ccccc2)cs1,3.6%
10,CCOC(=O)c1ccc(Cl)c(NC(=O)c2cccnc2)c1,-3.1%
11,CCc1ccc(NC(=O)CSc2ccc(-c3cccnc3)nn2)cc1,4.37%
12,O=C(NC(=S)Nc1ccc2oc(=O)ccc2c1)c1cc2ccccc2o1,15.4%
13,Cc1ccc(NC(=O)c2cc(NC(=O)c3ccco3)ccc2N2CCOCC2)cc1,-3%
14,O=c1c2c3c(sc2nc(NCCOCCO)n1Cc1ccco1)CCCCC3,10.9%
15,COc1ccc(NC(=O)c2cc3cc(OC)ccc3oc2=N)cc1,-4.04%
16,COc1cccc(/C=C/C(=O)NCc2ccc3c(c2)OCO3)c1,-6.73%
17,Cc1cccc(NC(=O)c2sc(-c3ccccc3)nc2-c2ccc([N+](=O)[O-])cc2)c1,-7.95%
18,CCOC(=O)/C(C#N)=C/c1cc(C)n(-c2ccccc2)c1C,-2.19%
